Test results published in PubChem BioAssay (NCATS).
“And” between values parts separate entries of the source, which are not always exact repeats. Identical values can stand only once. Inconclusive results are not listed. The source made the active and inactive calls.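 Rule for the calls, unless noted: active = compounds whose dose series gives a full or clear partial fitted curve of increased nuclear translocation; inconclusive = weak partial curve or effect only at the top dose; inactive = no dose-dependent translocation response.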

What was measured:
[1] = target: Glucocorticoid receptor (Homo sapiens) (UniProt P04150); experiment: GR-GFP Redistribution (AID 450); conditions: U2OS GR-GFP nuclear translocation, laser cytometry, 2 h; note: potency is the fitted concentration of half-maximal effect
[2] = target: Glucocorticoid receptor (Homo sapiens) (UniProt P04150); experiment: GR-EFC Redistribution (AID 451; calls by dose curve; note: potency is the fitted concentration of half-maximal effect); conditions: CHO-K1 GR-EFC translocation, beta-gal luminescence, 2 h
In short: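 CHO-K1 cells expressing nuclear EA and GR-ED fragments of b-gal; compounds titrated up to 46 uM final, 2 h at 37 C. GR nuclear translocation read as complemented b-gal luminescence after 1 h RT detection.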

[3] = target: Mitogen-activated protein kinase 10 (Mus musculus) (UniProt Q61831); experiment: JNK3 AlphaScreen Assay (AID 530; active = well fitted curve in either direction with a large enough effect, not every such curve was filed as active;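 note: kinase came from lysate of stimulated human HepG2 cells; signal reports phosphorylation of biotinylated GST-cJun 1-79 at Ser73 with 10 µM ATP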); conditions: JNK3 lysate, c-Jun phosphorylation; series mostly up to 57.1 µM
In short: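 qHTS format: compounds tested as titrations against IL-1beta/TNF-alpha-activated HepG2 lysate JNK3 with biotin-GST-cJun substrate and 10 uM ATP at room temperature. Loss of anti-phospho-cJun AlphaScreen signal indicates inhibition.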

[4] = target: 3',5'-cyclic-AMP phosphodiesterase 4B (Homo sapiens) (UniProt Q07343); experiment: qHTS Assay for Inhibitors of PDE-IV (AID 607; active = well fitted activation curve with a large enough effect in the main read-out, with a control signal flat, not every such curve was filed as active; note: potency is the fitted concentration of half-maximal effect); conditions: HEK293 ACTOne CNG channel cells, membrane potential fluorescence; series mostly up to 22.9 µM
In short: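 The readout is membrane depolarisation from a cAMP-sensing CNG channel, detected with a potential dye at ex 535/em 590. Cells were HEK293-derived (endogenous PDE-IV) at 1000 cells/well, titrated up to 22.9 uM final.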

[5] = Cell Viability - HUV-EC-C (AID 542; active = well fitted curve in the direction sought with a large enough effect; an effect the other way counts as inactive or inconclusive; note: nearly all actives have a fitted effect of over 35% in size); conditions: HUV-EC-C endothelial cell viability, qHTS; series mostly up to 92.2 µM
In short: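 HUV-EC-C normal human vascular endothelial cells, 1000 cells/well, pre-incubated 5 hr at 37 °C, then exposed to compounds for 40 hr at 37 °C in complete medium. Viability measured as intracellular ATP by CellTiter-Glo luminescence; AC50 from Hill fits.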

[6] = Cell Viability - Mesenchymal (AID 546; active = well fitted curve in the direction sought with a large enough effect; an effect the other way counts as inactive or inconclusive;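 note: cells exposed to compound for 40 hours before reading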); conditions: mesenchymal cells viability, qHTS; series mostly up to 91.7 µM
In short: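 Human kidney mesenchymal cells from normal renal glomeruli, 1000 cells/well, rested 5 hr at 37 °C, then treated 40 hr at 37 °C in complete medium. Cellular ATP read by CellTiter-Glo luminescence; AC50 from Hill-equation fits.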

[7] = Cellular Toxicity (caspase-3) Jurkat (AID 655; active = well fitted curve in the direction sought with a large enough effect; an effect the other way counts as inactive or inconclusive;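 note: cells exposed to compound for 16 h at 37 °C before reading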); conditions: Jurkat caspase-3 activation, luminescence, DMSO = 0%, tamoxifen = 100%; series mostly up to 92.2 µM
In short: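 Jurkat cells (5000/well) in complete medium exposed 16 h at 37 C; caspase-3/7 activity read by Caspase-Glo luminescence after 20 min at room temperature. Normalized to DMSO and 100 uM tamoxifen; AC50 from Hill fits.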

[8] = Cellular Toxicity (caspase-3) HUV-EC-C (AID 656; active = well fitted curve in the direction sought with a large enough effect; an effect the other way counts as inactive or inconclusive); conditions: HUV-EC-C cells, caspase-3 activation (apoptosis), vehicle = 0, 100 µM tamoxifen = 100%; series mostly up to 92.2 µM
In short: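 HUV-EC-C cells (1000/well) in complete medium, compound-treated 16 h at 37 °C; caspase-3/7 activity read by Caspase-Glo 3/7 luminescence. Normalized to DMSO (basal) and 100 uM tamoxifen (100%); AC50 from Hill-equation concentration-response fits.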

[9] = Cellular Toxicity (caspase-3) SHSY5Y (AID 657; active = well fitted curve in the direction sought with a large enough effect; an effect the other way counts as inactive or inconclusive); conditions: SH-SY5Y caspase-3 activation, DMSO zero, 10 µM staurosporine = 100%; series mostly up to 91.7 µM
In short: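 SH-SY5Y human neuroblastoma cells, 1500/well, exposed to compound for 16 hours at 37 °C in complete medium. Caspase-3/7 activity read by Caspase-Glo luminescence after 1 hr at room temperature, normalized to DMSO and 10 uM staurosporine; AC50 from Hill fit.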

[10] = Cellular Toxicity (caspase-3) MRC-5 (AID 659; active = well fitted curve in the direction sought with a large enough effect; an effect the other way counts as inactive or inconclusive); conditions: MRC-5 cells, luminescence, normalized: DMSO 0%, 10 µM staurosporine 100%; series mostly up to 91.7 µM
In short: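 MRC-5 human normal lung fibroblasts, 1500 cells/well, treated 16 h at 37 °C in complete medium. Caspase 3/7 measured by Caspase-Glo luminescence after 1 h at room temperature. Normalized to DMSO and 10 uM staurosporine; AC50 from Hill fit.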

[11] = Cellular Toxicity (caspase-3) Mesangial (AID 660; active = well fitted curve in the direction sought with a large enough effect; an effect the other way counts as inactive or inconclusive); conditions: mesangial cells, normalized: DMSO 0%, 100 µM tamoxifen 100%; series mostly up to 91.7 µM
In short: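 Human renal glomerular mesangial cells (1000/well) were treated with compounds for 16 h at 37 °C in complete medium, then caspase 3/7 activity was read by Caspase-Glo luminescence. Data were normalized to DMSO and 100 uM tamoxifen; AC50 from Hill fits.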

[12] = Cellular Toxicity (caspase-3) SK-N-SH (AID 661; active = well fitted curve in the direction sought with a large enough effect; an effect the other way counts as inactive or inconclusive); conditions: SK-N-SH caspase-3 activation, qHTS, DMSO as zero, staurosporine as full; series mostly up to 91.7 µM
In short: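 SK-N-SH human neuroblastoma cells (1500/well) were treated with compounds for 16 hr at 37 °C in complete medium; caspase 3/7 activity was read by Caspase-Glo luminescence. AC50 came from Hill fits of data normalized to DMSO and 10 uM staurosporine.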

[13] = Cellular Toxicity (caspase-3) H-4-II-E (AID 663; active = well fitted curve in the direction sought with a large enough effect; an effect the other way counts as inactive or inconclusive;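 note: cells exposed to compound for 16 hr before readout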); conditions: H-4-II-E rat hepatoma, scaled: DMSO 0%, 100 µM tamoxifen 100%; series mostly up to 92.2 µM
In short: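 Rat hepatoma H-4-II-E cells (1500/well) plated 5 hr, then exposed to compound titrations for 16 hr at 37 °C. Caspase-Glo 3/7 luminescence read after 20 min at RT; data normalized to DMSO and 100 uM tamoxifen, AC50 from Hill fits.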

[14] = Cellular Toxicity (caspase-3) Hek293 (AID 664; active = well fitted curve in the direction sought with a large enough effect; an effect the other way counts as inactive or inconclusive;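 note: cells exposed to compound for 16 h at 37 °C before readout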); conditions: HEK293 caspase-3 activation, DMSO = 0%, 100 µM tamoxifen = 100%; series mostly up to 92.2 µM
In short: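 HEK293 cells were exposed to compounds in complete medium for 16 hr at 37 °C, then caspase-3/7 activity was read by Caspase-Glo 3/7 luminescence after 20 min at room temperature. Data normalized to DMSO and 100 uM tamoxifen; AC50 from Hill fits.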

[15] = Cellular Toxicity (caspase-3) N2a (AID 665; active = well fitted curve in the direction sought with a large enough effect; an effect the other way counts as inactive or inconclusive;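 note: compound exposure lasted 16 h at 37 °C before readout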); conditions: N2a cells, luminescence, normalized: DMSO 0%, 10 µM staurosporine 100%; series mostly up to 92.2 µM
In short: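 Mouse N2a neuroblastoma cells (1500/well) were treated with compounds for 16 h at 37 °C, then caspase-3/7 activity was read by Caspase-Glo luminescence after 1 h at room temperature. Data were normalized to DMSO and 10 uM staurosporine; AC50 from Hill fits.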

[16] = Cellular Toxicity (caspase-3) NIH 3T3 (AID 666; active = well fitted curve in the direction sought with a large enough effect; an effect the other way counts as inactive or inconclusive;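 note: caspase signal read after 16 h compound exposure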); conditions: NIH 3T3 caspase-3 activation, apoptosis/toxicity, 0% DMSO, 100% is 100 µM tamoxifen; series mostly up to 92.2 µM
In short: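 Mouse NIH 3T3 fibroblasts (1000 cells/well) were treated with compound for 16 hr at 37°C in complete medium; caspase-3/7 activity was read by Caspase-Glo luminescence. Normalized to DMSO and 100 uM tamoxifen; AC50 from Hill fits.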

Measured: Potency

Chain of Glucocorticoid receptor (Homo sapiens) (P04150 whole entry, looked up, the tested form may be a part): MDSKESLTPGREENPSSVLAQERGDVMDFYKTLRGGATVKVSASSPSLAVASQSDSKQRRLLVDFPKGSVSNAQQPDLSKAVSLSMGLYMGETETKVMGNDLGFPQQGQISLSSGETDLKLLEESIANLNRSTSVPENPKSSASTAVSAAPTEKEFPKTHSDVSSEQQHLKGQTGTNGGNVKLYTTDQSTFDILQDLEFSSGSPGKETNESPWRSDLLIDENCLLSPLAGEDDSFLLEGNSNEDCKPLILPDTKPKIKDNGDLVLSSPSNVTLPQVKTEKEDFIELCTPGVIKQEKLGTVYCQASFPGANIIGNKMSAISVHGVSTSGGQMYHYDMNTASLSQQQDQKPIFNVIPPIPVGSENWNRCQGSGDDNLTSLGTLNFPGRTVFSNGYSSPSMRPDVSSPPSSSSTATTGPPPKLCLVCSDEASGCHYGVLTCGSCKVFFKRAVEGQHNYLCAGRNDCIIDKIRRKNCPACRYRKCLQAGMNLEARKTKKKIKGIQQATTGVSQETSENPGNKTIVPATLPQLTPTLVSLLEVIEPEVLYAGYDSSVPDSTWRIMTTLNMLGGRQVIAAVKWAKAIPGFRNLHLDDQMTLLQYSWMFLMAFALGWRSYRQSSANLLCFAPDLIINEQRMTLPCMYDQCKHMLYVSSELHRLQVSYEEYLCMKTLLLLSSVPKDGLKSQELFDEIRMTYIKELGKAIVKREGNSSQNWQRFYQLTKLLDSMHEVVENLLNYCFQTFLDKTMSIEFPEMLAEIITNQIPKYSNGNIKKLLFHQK
Chain of 3',5'-cyclic-AMP phosphodiesterase 4B (Homo sapiens) (Q07343 whole entry, looked up): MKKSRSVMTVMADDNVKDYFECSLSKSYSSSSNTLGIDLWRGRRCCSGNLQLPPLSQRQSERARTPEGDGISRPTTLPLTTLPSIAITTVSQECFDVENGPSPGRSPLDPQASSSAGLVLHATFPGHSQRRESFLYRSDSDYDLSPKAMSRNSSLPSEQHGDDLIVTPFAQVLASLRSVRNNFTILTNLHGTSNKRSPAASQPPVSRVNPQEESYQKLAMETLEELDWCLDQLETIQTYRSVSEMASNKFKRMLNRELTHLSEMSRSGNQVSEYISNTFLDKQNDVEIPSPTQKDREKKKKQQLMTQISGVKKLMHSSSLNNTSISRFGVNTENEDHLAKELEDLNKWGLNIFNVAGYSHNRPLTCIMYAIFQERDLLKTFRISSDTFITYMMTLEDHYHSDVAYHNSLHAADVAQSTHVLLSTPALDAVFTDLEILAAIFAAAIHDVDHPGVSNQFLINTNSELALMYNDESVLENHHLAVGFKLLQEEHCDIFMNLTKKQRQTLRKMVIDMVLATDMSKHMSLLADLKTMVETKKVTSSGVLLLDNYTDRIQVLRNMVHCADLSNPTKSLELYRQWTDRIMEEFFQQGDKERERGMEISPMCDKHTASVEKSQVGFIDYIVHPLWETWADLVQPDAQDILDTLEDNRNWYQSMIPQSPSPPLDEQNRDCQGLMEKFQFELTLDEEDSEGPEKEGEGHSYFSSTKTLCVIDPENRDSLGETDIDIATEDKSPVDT

C[C@@H]1O[C@H](C[N+](C)(C)C)C[C@H]1O
active: [4] 3.16 µM
inactive: [1] > 46 µM | [2] > 46 µM | [3]

CC1=NN=C(c2ccc(N)cc2)c2cc3c(cc2C1)OCO3
inactive: [1] > 46 µM | [2] > 46 µM | [3] | [4]

CNCCc1c[nH]c2ccc(O)cc12
inactive: [1] > 46 µM | [2] > 46 µM | [3] | [4]

O=C(O)CC[N+](=O)[O-]
inactive: [1] > 46 µM | [2] > 46 µM | [3] | [4]

S=C(NC1CCCCC1)N1CCC(c2cnc[nH]2)CC1
inactive: [1] > 46 µM | [2] > 46 µM | [3] | [4]

Cc1c(C(=O)c2cccc3ccccc23)c2cccc3c2n1[C@H](CN1CCOCC1)CO3
inactive: [1] > 46 µM | [2] > 46 µM | [3] | [4]

CC(=O)NCCc1c[nH]c2ccccc12
inactive: [1] > 46 µM | [2] > 46 µM | [3] | [4]

NC(=NCCC[C@H](N)C(=O)O)N[N+](=O)[O-]
inactive: [1] > 46 µM | [2] > 20.6 µM | [3]

NCCc1c[nH]c2ccc(O)cc12
inactive: [1] > 46 µM and > 20.6 µM | [2] > 46 µM and > 20.6 µM | [3] | [4]

CC(C)Oc1cccnc1N(C)C1CCN(Cc2ccccc2)CC1
inactive: [1] > 46 µM | [2] > 46 µM | [3] | [4]

CNCCc1ccc(O)c(O)c1
inactive: [1] > 46 µM | [2] > 46 µM | [3] | [4]

O=C(O)Cc1cnc[nH]1
inactive: [1] > 46 µM | [2] > 46 µM | [3] | [4]

Clc1cnc(Oc2ccc(Oc3ncc(Cl)cc3Cl)cc2)c(Cl)c1
inactive: [1] > 46 µM | [2] > 46 µM | [3] | [4]

CN[C@@H]1C[C@@H](c2ccc(Cl)c(Cl)c2)c2ccccc21
inactive: [1] > 46 µM | [2] > 46 µM | [3] | [4]

O=c1cccc2n1CC1CNC[C@H]2C1
inactive: [1] > 20.6 µM and > 46 µM | [2] > 46 µM | [3] | [4]

CCCCc1ccc(C(=O)O)nc1
inactive: [1] > 46 µM and > 20.6 µM | [2] > 46 µM and > 20.6 µM | [3] | [4]

CC[C@@]1(O)C(=O)OCc2c1cc1n(c2=O)Cc2cc3ccccc3nc2-1
inactive: [1] > 46 µM and > 20.6 µM | [2] > 46 µM and > 20.6 µM | [3] | [4]

C[C@@H](N)Cc1cnc[nH]1
inactive: [1] > 46 µM | [2] > 46 µM | [3] | [4]

C#CCOC(=O)C1=CCCN(C)C1
active: [4] 0.398 µM
inactive: [1] > 46 µM | [2] > 46 µM | [3]

c1ccc(CCCN2CCN(CCOC(c3ccccc3)c3ccccc3)CC2)cc1
inactive: [1] > 46 µM | [2] > 46 µM | [3] | [4]

CCCN1CCC[C@H](c2cccc(O)c2)C1
inactive: [1] > 46 µM | [2] > 46 µM | [3] | [4]

COc1ccc(C(=O)c2c(C)n(CCN3CCOCC3)c3cc(I)ccc23)cc1
inactive: [1] > 46 µM | [2] > 46 µM

CCCN1CCO[C@@H]2c3cc(O)ccc3OC[C@H]21
inactive: [1] > 46 µM | [2] > 46 µM | [3] | [4]

COC(=O)[C@@H](N)CCCN=C(N)N[N+](=O)[O-]
inactive: [1] > 46 µM | [2] > 46 µM | [3]

Cc1nccc2c1[nH]c1ccccc12
inactive: [1] > 46 µM and > 20.6 µM | [2] > 46 µM and > 20.6 µM | [3] | [4]

NCc1cc(=O)[nH]o1
inactive: [1] > 46 µM | [2] > 46 µM | [3] | [4]

O=C1CCCN1CC#CCN1CCCC1
inactive: [1] > 46 µM | [2] > 46 µM | [3] | [4]

CCCN(CCC)[C@@H]1CCc2ccc(O)cc2C1
inactive: [1] > 46 µM | [2] > 46 µM | [3] | [4]

CC(=O)OCC1=C(C(=O)O)N2C(=O)[C@@H](N)[C@@H]2SC1
inactive: [1] > 20.6 µM | [2] > 20.6 µM | [3] | [4]

c1ccc2sc(C3(N4CCCCC4)CCCCC3)cc2c1
inactive: [1] > 46 µM | [2] > 46 µM | [3] | [4]

Cc1nc(-c2ccc(-c3ccc(C(=O)N4CCc5cc6c(cc54)C4(CCN(C)CC4)CO6)cc3)c(C)c2)no1
inactive: [1] > 46 µM | [2] > 46 µM | [3]

COc1ccc(C(c2ccc(OC)cc2)C(Cl)(Cl)Cl)cc1
inactive: [5] | [6] | [7] | [8] | [9] | [10] | [11] | [12] | [13] | [14] | [15] | [16]

NCCc1c[nH]c2ccccc12
inactive: [1] > 46 µM | [2] > 46 µM | [3] | [4]
